Measurements as given in publication PMC5540273 (PLoS ONE, 2017).

tested on: TIE1; settings: concentration: 1 μM, replicates: in singlicate; n = 1
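Also: KINOMEscan kinase panel screen.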

Row | Structure (SMILES) | %Inh [%]
1 | Cl.c1ccc(-c2n[nH]cc2-c2ccnc(-c3ccc(CN4CCOCC4)cc3)c2)nc1 [GW776245] | 0
2 | Cc1nnc(-c2ccc3occ(-c4ccc(S(C)=O)cc4)c3c2)[nH]1 (stereo not shown) | 0
3 | Cn1ccc2ncnc(Oc3ccc(Nc4nc5ccccc5[nH]4)cc3)c21 | 5
4 | COc1cc2ncn(-c3cc(OCC4CCCO4)c(C(N)=O)s3)c2cc1OC (stereo not shown) [GSK204607] | 0
5 | Cc1cccc(-c2nc(-c3ccc(S(C)(=O)=O)cc3)sc2-c2ccnc(NCCc3ccccc3)c2)c1 | 14
6 | COC(=O)c1c(-c2ccccc2)c2cc(C(=O)O)ccc2c(=O)n1Cc1ccccc1 | 0
7 | Cl.Oc1ccc(-c2nc(-c3ccccc3)[nH]c2-c2ccncc2)cc1 [SB-428218] | 0
8 | CC(=O)Nc1nc2cnc(Nc3cc(NC(=O)c4cccc(CCC#N)c4)ccc3C)nc2s1 | 0
9 | O=C(Nc1n[nH]c2nc(-c3nccs3)c(Br)cc12)C1CCCC1 [SB-742609] | 14
10 | CCn1c(-c2ccccn2)nc2cnccc21 [SB-736398] | 0
11 | NC(=O)c1nnc2ccccc2c1N | 14
12 | COc1ccc(Nc2nccc(NCCNC(=O)Nc3ccccc3F)n2)cc1 [GSK1379901] | 0
13 | Cc1cc(N2Cc3ccccc3C2)nc(Nc2ccc(S(=O)(=O)N3CCOCC3)cc2)n1.Cl [GSK1669917] | 0
14 | CC1=C(C(=O)Nc2cc3cn[nH]c3cc2F)C(c2ccc(C(F)(F)F)cc2)CC(=O)N1 (stereo not shown) [GSK429286] | 12
15 | COC(=O)c1c(-c2ccccc2)c2cc(OC)ccc2c(=O)n1Cc1ccccc1 | 3
16 | O=C(O)COc1ncnc2cc(-c3ccc4[nH]ncc4c3)sc12 | 24
17 | Nc1nc(-c2nccs2)c(-c2ccnc3ccccc23)s1 [GW693542] | 26

Row | Structure (SMILES) | %Inh [%]
18 | Cn1cncc1-c1ccc2ncnc(Nc3ccc(OCc4ccccc4)cc3)c2c1 [GW320571] | 30
19 | O=C(Nc1ccc2c(c1)OCO2)NC1CCN(c2ccnc(Nc3ccc(F)cc3)n2)C1 (stereo not shown) [GSK1379724] | 0
20 | Cc1ccccc1-n1cnc2c(N)ncnc21 [SKF-97510] | 0
21 | Cn1ccc2ncnc(Oc3ccc(NC(=O)Nc4ccccc4)cc3)c21 | 0
22 | O=C1NC(=O)C(N2CCc3ccccc32)=C1c1ccccc1Cl [SB-373598] | 13
23 | O=C(Nc1ccccc1)Nc1cccc(Oc2ccc3nccn3n2)c1 | 0
24 | Nc1ncnc2[nH]c(-c3ccccc3)nc12 [AH5015] | 38
25 | CS(=O)(=O)c1ccc(-c2c(-c3ncn[nH]3)sc(N3CCOCC3)c2C#N)cc1 | 11
26 | Cc1c(O)cccc1Nc1ccnc2ccc(C(F)(F)F)cc12.Cl [GW466413] | 12
27 | CS(=O)(=O)c1ccc(-c2nc3n(c2-c2ccncc2)CCC3)cc1 [SKF-105942] | 8
28 | Cc1cc(NCC(c2ccccc2)c2ccccc2)nc(NCc2ccc(C(F)(F)F)cc2)n1 [GW497681] | 0
29 | Cl.NC(=O)c1cccc(Nc2nccc(Nc3ccc(Oc4cccc(Cl)c4)c(Cl)c3)n2)c1 [GW659008] | 12
30 | CC(C)(C)c1ccc(C(=O)Nc2cn3cc(Cl)ccc3n2)cc1 | 0
31 | O=c1cc(N2CCOCC2)nc2n(Cc3cccc(Cl)c3Cl)ccn12 [GSK2286295] | 0
32 | CCCc1ccc(S(=O)(=O)NC2CCN(c3ccnc(Nc4ccc(F)cc4)n3)C2)cc1 (stereo not shown) [GSK1379715] | 0
33 | O=S(=O)(c1ccc(-c2ccnc3[nH]ccc23)cc1)N1CCCC1 [GSK846226] | 0
34 | COc1ccc(C2=C(Nc3cccc(C(=O)O)c3)C(=O)NC2=O)cc1 [SB-390765] | 7
